# PP5 primary = inhibitors of human protein phosphatase 5 (PP5); hit rate 0.18% among 320,000; purified PP5c, OMFP substrate fluorescence; P53041; inhibition, % at 6.7 µM;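 active means inhibition above the campaign's mean inhibition across all tested compounds plus 3 SD, cut at about 9.5% in these data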;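 further: 0% = DMSO only and 100% = 100 µM cantharidin control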
# Target sequence (P53041 whole entry, looked up): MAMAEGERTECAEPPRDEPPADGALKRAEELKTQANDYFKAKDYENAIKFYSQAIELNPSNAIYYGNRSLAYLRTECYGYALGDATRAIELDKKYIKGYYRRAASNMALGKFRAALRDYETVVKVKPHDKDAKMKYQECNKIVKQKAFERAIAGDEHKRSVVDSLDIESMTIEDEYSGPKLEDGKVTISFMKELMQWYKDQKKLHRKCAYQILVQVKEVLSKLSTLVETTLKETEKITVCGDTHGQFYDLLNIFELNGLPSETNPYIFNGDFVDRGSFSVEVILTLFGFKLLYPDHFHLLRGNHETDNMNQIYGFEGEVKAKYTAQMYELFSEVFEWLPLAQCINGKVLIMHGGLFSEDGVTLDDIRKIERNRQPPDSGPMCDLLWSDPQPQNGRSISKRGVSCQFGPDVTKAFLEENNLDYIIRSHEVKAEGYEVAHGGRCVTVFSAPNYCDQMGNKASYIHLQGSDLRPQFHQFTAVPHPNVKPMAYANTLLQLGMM
# Calb FLC = C. albicans growth modulation with fluconazole; C. albicans CaCi-2 (fluconazole-resistant clinical isolate) + fluconazole, Alamar Blue growth, 48 h; growth inhibition, % (test concentration not listed); hit rate 0.57% among 300,000; AID 1979;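 active means growth inhibition above about 58% in most replicates, limit read from the data, passing the limit was not always enough; inconclusive means exactly half the replicates above a set limit; inactive means most replicates below a set limit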;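 further: all wells also contain fluconazole at 8 µg/ml as a sub-toxic cotreatment; 0% = median of DMSO wells and 100% = median of geldanamycin control wells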
# Mdm2 MdmX PPI = disrupts the human Mdm2-MdmX interaction; O15151+Q00987; inhibition, % at 8 µM; AID 485346; SaOS-2 split-luciferase Mdm2/MdmX complementation, luminescence; hit rate 3% among 330,000;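 active means inhibition of at least 50% at 8 µM in the primary screen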
# Beta cell apopt = blocks beta cell apoptosis; INS-1E cytokine-induced death, ATP luminescence, 48 h; percent of positive-control rescue, neutral wells zero; hit rate 0.8% among 300,000; protection from apoptosis, % (no concentration beside the values);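 active means Every replicate reaches about 75%, or at least half do and their mean reaches it too, limit read from the data; inconclusive means At least half of replicates reach the limit but their mean does not; inactive means Under half of replicates reach the limit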;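 further: 0% = cytokine-treated negative control wells and 100% = positive control rescue; higher means more ATP so stronger rescue from cytokine killing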
# CSC inhib = blocks cancer stem cells. inhibition, % at 7.5 µM. hit rate 1.1% among 300,000. cancer stem cell-like cells viability, luminescence; in the data active means inhibition above about 75%; inconclusive means no clear call, values can overlap the other calls; tested in HMLE shEcad cells
# PP1 inh = counter-screen for PP5 inhibitors: inhibitors of human PP1-alpha | P62136 | purified PP1alpha, OMFP fluorescence | inhibition, % at 6.7 µM | hit rate 0.9% among 320,000 | AID 2235;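 active means inhibition above the mean inhibition of all tested compounds plus 3 SD, computed separately for each screening campaign, cut at about 15% in these data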
# Mdm2-MdmX conf = confirmation of human Mdm2/MdmX interaction inhibitors; Mdm2-MdmX binding, luminescent assay; shares compounds with Mdm2 MdmX PPI; hit rate 55% among 10,000; inhibition, % at 8 µM; AID 489028; in the data active means inhibition above about 40%
# Full FLuc ctr = counter-screen for Mdm2/MdmX inhibitors: full-length luciferase; shares compounds with Mdm2 MdmX PPI; SaOS-2 full-length luciferase counterscreen, luminescence; inhibition, % at 8 µM; hit rate 77% among 6,200;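 active means mean inhibition at 8 µM reaching about 37%, which flags the compound as non-specific, limit read from the data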;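 further: p53-null SaOS-2 cells with luciferase driven by a doxycycline-inducible promoter; compound on cells about two nights before reading with doxycycline added after day one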
# Active calls of the source: *; ? = inconclusive; . = not tested or not shown; ! = a repeat was not active. Most compounds without a hit are left out; they make up all but 4.9% or so of the library.
SMILES,PP5 primary,Calb FLC,Mdm2 MdmX PPI,Beta cell apopt,CSC inhib,PP1 inh,Mdm2-MdmX conf,others
CCc1ccc(/C=C2\SC(=S)N(CCC(=O)NC3=NCCS3)C2=O)cc1,1,?,11,-6,8,-2,.,
CCCC(=O)N1CCN(c2ccc(NC(=O)c3cc4ccccc4o3)cc2Cl)CC1,3,-1,100*,68,90*,4,59*,Full FLuc ctr=13
COc1ccc(Br)cc1/C=N/NC(=O)c1ccc(COc2ccc3c(c2)CCC3)o1,-1,1,19,-9,.,0,.,
O=c1cc(CN2CCCc3ccccc32)nc2sccn12,-4,5,12,-13,-2,1,.,
COc1cc2ccccc2cc1C(=O)N(CCN(C)C)c1nc2c(C)cccc2s1,1,34,38,6,10,5,.,
COc1ccc(Sc2nnc(Cc3ccccc3)c3ccccc23)cc1,1,10,72*,-7,62,5,48*,Full FLuc ctr=88*
Cc1onc(-c2ccccc2)c1C(=O)N(C)CC(=O)Nc1ccc(F)c(F)c1F,.,.,-8,-2,-13,.,.,
CCc1nnc(NC(=O)c2ccc(S(=O)(=O)N(CCOC)CCOC)cc2)o1,1,3,5,-5,-4,4,.,
COc1ccc(C(=O)O/N=C(\N)c2ccccc2)cc1,0,-20,55*,-3,-8,2,22,
Oc1cccc(C2c3[nH]c4ccccc4c3CCN2Cc2ccc3c(c2)CCO3)c1 (stereo not drawn),0,8,58*,0,64,0,43*,Full FLuc ctr=53*
Cc1cc(N2CCN(C)CC2)ccc1NC(=O)c1ccc(-c2ccc(Cl)cc2)o1,1,17,52*,53,?,-1,45*,Full FLuc ctr=74*
CCN(CC)S(=O)(=O)c1cc([N+](=O)[O-])ccc1NNC(=O)Nc1ccc(Cl)c(Cl)c1,8,-7,91*,113*,-24,13,93*,Full FLuc ctr=52*
O=C(OCc1c(-c2ccccc2)ncc2ccccc12)c1ccc(C(F)(F)F)cc1,.,.,78*,6,8,.,0,
Cc1cc(C)cc(NC(=O)CCn2c(=S)[nH]c3ccccc3c2=O)c1,0,16,65*,9,-11,-2,15,
O=C1CC(N(CCc2ccccc2)C(=S)Nc2ccccc2)C(=O)N1c1ccc(F)cc1 (stereo not drawn),5,10,12,13,38,2,.,
O=C(O)c1ccc(COc2ccccc2Cl)cc1,5,17,-5,-12,8,-15,.,
O=C(N/N=C/c1cc([N+](=O)[O-])ccc1O)c1ccc(COc2ccc3c(c2)CCC3)o1,.,93*,94*,105*,101*,.,72*,Full FLuc ctr=51*
Nc1nc2c(ncn2[C@H]2C[C@H](O)[C@@H](CO)O2)c(=O)[nH]1,-2,-3,2,3,-1,3,.,
Cc1ccc(C)c(OCCC(=O)Nc2ccc3c(c2)OCO3)c1,1,.,16,4,.,1,.,
CC(C)(C)n1nnnc1C(c1cccs1)N1CCN(c2ccccc2)CC1 (stereo not drawn),2,?,11,.,0,-1,.,
CC1(C)CC(=O)C2=C(C1)Oc1ncn(CCCO)c(=N)c1C2c1ccccc1 (stereo not drawn),3,-9,5,0,-7,-4,.,
O=C(OCn1ncc(Br)c(Br)c1=O)c1ccccc1Cl,1,5,99*,112*,-6,4,98*,Full FLuc ctr=2
CN1CCN(C(=O)/C(=C\c2cccnc2)NC(=O)c2cccc(Br)c2)CC1,1,-11,15,0,1,-2,.,
N#Cc1c(N(CCO)CCO)nc(N)c2c(N)nc3c(c12)CC(=O)N3CC1CCCO1 (stereo not drawn),8,-5,6,2,-3,-4,.,
COc1ccc(-c2csc(NC3CCCCC3)n2)c(OC)c1,2,-3,8,0,2,2,.,
SMILES,PP5 primary,Calb FLC,Mdm2 MdmX PPI,Beta cell apopt,CSC inhib,PP1 inh,Mdm2-MdmX conf,others
COc1nnc(-c2ccc(N3CCOCC3)c(NC(=O)C3CCCCC3)c2)c2ccccc12,3,-3,16,2,-7,-2,.,
O=C(CCCN1C(=O)/C(=C/c2cccs2)SC1=S)Nc1cccnc1,5,8,15,-13,20,2,.,
COc1ccc(-c2cc(=O)oc3cc(OC(=O)C4CCCCC4)c(Cl)cc23)cc1,3,62,75*,-10,0,6,84*,Full FLuc ctr=52*
C/C(=N\Nc1cc(N2CCOCC2)nc(C)n1)c1ccc(F)cc1,2,5,10,-1,-3,1,.,
Cc1cc(NC(=O)COC(=O)c2c(Cl)cccc2Cl)no1,3,.,88*,-4,.,-2,59*,Full FLuc ctr=54*
CC1=C/C(=N\OS(=O)(=O)c2ccccc2)C(C)=CC1=O,0,.,96*,112*,118*,-1,84*,Full FLuc ctr=53*
O=S(=O)(c1ccccc1)c1ncc(C(F)(F)F)cc1Cl,.,-5,61*,.,.,.,32,
COc1ccccc1CCNC(=O)CSc1nc(-c2ccco2)cc(C(F)(F)F)n1,-3,2,76*,.,7,-8,43*,Full FLuc ctr=83*
CCn1c(=O)c(C(=O)NCCCc2ccccc2)c(O)c2ccccc21,.,-7,-9,-2,8,.,.,
COc1ccc(-c2cn[nH]c2-c2ccc(OC)cc2O)cc1,6,8,71*,-27,-6,4,62*,Full FLuc ctr=32
Cc1nnc(N2CCC(C(=O)N3CCCCCC3)CC2)c2nn(-c3ccc(Cl)cc3)c(C)c12,2,-1,60*,4,4,6,33,Full FLuc ctr=83*
COc1ccc(OC)c2nc(-c3ccc4c(c3)OCO4)ccc12,3,-8,-148,5,-2,2,.,
COc1cc(/C=N/NC(=O)COc2ccc(-n3cnnn3)cc2)ccc1OCC(N)=O,1,2,-8,-21,-11,-4,.,
CCc1ccc2c(c1)C1(C(=O)N2)N2CCCC2C(C(=O)c2ccc3ccccc3c2)C12C(=O)Nc1ccccc12 (stereo not drawn),2,5,91*,121*,159*,-1,38,Full FLuc ctr=91*
Cc1nn(CC(=O)NCCc2ccccc2)c(C)c1[N+](=O)[O-],-1,-14,1,-12,3,-1,.,
CCCCCn1c(=N)n(CC(O)COc2ccccc2OC)c2ccccc21 (stereo not drawn),0,1,61*!,21,4,0,28,

# Screening results from PubChem.
